An excerpt weighted towards active compounds, which were near 6.9% of everything screened.
KB-3-1 cytotox: KB-3-1 parental cell cytotoxicity; KB-3-1 viability, CellTiter-Glo ATP luminescence, 72 h; Potency, µM (series often up to 46.1 µM), usual class: cytotoxic; actives 1.4% (n = 400,000); AID 1347075; also: potency is read from the fitted curve at half-maximal effect; % is scaled to controls: 0 for no effect and ±100 for the full control effect; nearly all actives have a fitted effect of over 60% in size
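KB-3-1 cells, DMEM (no phenol red) + 10% FBS; compound by pin transfer, 72 h, 37 °C. Readout: CellTiter-Glo luminescence after 10 min. Data normalized, curve-fitted.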
SW480 rereplic: DNA re-replication induction in SW480 cells | SW480 DNA re-replication, Hoechst DNA content imaging, 48 h | Potency, µM (titrated, usually from 46.1 µM), inactives show at the highest dose re-replication activation, actives largely listed as activators | actives 1.8% (n = 340,000) | AID 624297; also: potency is read from the fitted curve at half-maximal effect; % of control where 0% means no effect; nearly all actives have a fitted effect of over 55% in size
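Quantitative HTS format with DMSO vehicle controls; 48 hr drug incubation at 37 C, then 40 min Hoechst staining and scanning imager measurement at 405 nm excitation.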
MCF10A rerep: induces DNA re-replication in MCF 10a normal breast cells; MCF 10A DNA re-replication, Hoechst nuclear intensity, 48 h; actives 2.9% (n = 350,000); AID 624296; Potency, µM (top dose mostly 46.1 µM), for the others: top-dose activity, positive = re-replication, hits mostly activators; also: potency is read from the fitted curve at half-maximal effect; % of control where 0% means no effect; nearly all actives have a fitted effect of over 50% in size
Giardia killer: kills Giardia lamblia; actives 0.15% (n = 340,000); Giardia lamblia trophozoite viability; activity change, % at 7.66 µM, hits read low; AID 540267; in the data active = activity change below about -80%; inconclusive = between about -30% and that limit;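 also: parasites exposed to compound for two days anaerobically before the ATP read; % is scaled to controls: 0 for no effect and ±100 for the full control effect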
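Media and compound were dispensed first, then trophozoites at 100 cells/well; plates sat 48 hrs at 37 deg C without oxygen before ATP luminescence reagent was added and read after 15-30 min at room temperature.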
KB-V1 MDR tox: kills drug-selected multidrug resistant KB-V1 cells | KB-V1 MDR cells viability, CellTiter-Glo, 72 h | Potency, µM (highest dose often 46.1 µM), actives largely listed as cytotoxic | actives 3.4% (n = 400,000) | AID 1347076; also: potency is read from the fitted curve at half-maximal effect; % is scaled to controls: 0 for no effect and ±100 for the full control effect; nearly all actives have a fitted effect of over 60% in size
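qHTS viability screen in drug-selected KB-V1 MDR cells: 72 h compound treatment at 37 degrees C, ATP luminescence end point.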
S-ASM inh: human S-ASM enzyme inhibition | P17405 | placental ASM, HMU-PC fluorogenic substrate, 60 min | Potency, µM (highest dose often 57.5 µM), without a hit: at the top dose activity change, negative = inhibition, most hits filed as inhibitors | actives 0.006% (n = 340,000) | AID 504937; also: potency is read from the fitted curve at half-maximal effect
Target sequence (P17405 47-631 limits assumed): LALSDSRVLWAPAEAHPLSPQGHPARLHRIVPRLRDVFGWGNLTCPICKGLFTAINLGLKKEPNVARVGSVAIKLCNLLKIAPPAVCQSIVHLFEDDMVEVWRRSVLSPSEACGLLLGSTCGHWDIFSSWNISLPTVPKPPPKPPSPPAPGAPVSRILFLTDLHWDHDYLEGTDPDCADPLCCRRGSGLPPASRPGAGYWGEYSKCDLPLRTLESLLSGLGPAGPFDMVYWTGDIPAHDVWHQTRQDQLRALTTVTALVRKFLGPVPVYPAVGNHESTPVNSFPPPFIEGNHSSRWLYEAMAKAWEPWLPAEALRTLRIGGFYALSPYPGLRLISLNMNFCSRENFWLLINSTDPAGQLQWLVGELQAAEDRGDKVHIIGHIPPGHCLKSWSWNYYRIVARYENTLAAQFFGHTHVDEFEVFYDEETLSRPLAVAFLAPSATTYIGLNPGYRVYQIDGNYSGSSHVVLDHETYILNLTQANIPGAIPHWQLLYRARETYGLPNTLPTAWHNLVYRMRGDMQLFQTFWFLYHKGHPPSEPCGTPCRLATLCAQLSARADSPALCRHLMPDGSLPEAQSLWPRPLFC
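Steps: dispense placental human ASM, pin compound, wait 10 min at room temperature, add HMU-PC0 substrate at 9 uM final, incubate 60 min at 37 °C, add stop solution raising pH to 10, read fluorescence.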
* marks the source's active call; other numbers are inactive results; i = inactive; ? = inconclusive; nt = no result given; [ ] = remark or other dose. Unless noted, calls follow the shape of the dose curve; as a rule, active = well fitted curve in the direction sought with a large enough effect; inconclusive = small, poorly fitted or top-dose-only effect, or another doubt; inactive = no such curve, though single readings can be large; an effect the other way counts as inactive or inconclusive.

SMILES | KB-3-1 cytotox | SW480 rereplic | MCF10A rerep | Giardia killer | KB-V1 MDR tox | S-ASM inh
O=C(c1cc(C2CC2)on1)N1CCN(C(c2ccccc2)c2ccccc2)CC1 | i | 1.8% | 12.5% | 9.4 | i | -12.8%
Clc1ccc(CSc2nnc(-c3ccncc3)s2)cc1 | i | -7.1%[9.22 µM] | -0.7% | -2.0 | i | 1.0%
COC(=O)N/N=C\c1c(C)[nH]n(-c2ccccc2)c1=O | i | -2.1% | -22.6% | -13.4 | i | 0.0%
Cc1oc(-c2cc(Cl)cc(Cl)c2)cc1C(=O)NCCc1ccccc1 | i | -3.2% | 14.6µM* | -21.3 | ? | -9.5%
CC1(C)O[C@@H]2C[C@H]3[C@H]4C[C@H](F)C5=CC(=O)C=C[C@@]5(C)[C@@H]4[C@H](O)C[C@]3(C)[C@]2(C(=O)CO)O1 | nt | -3.2%[20.6 µM] | -0.7%[20.6 µM] | nt | nt | nt
O=C(CSc1nc(-c2ccccc2)c(-c2ccccc2)o1)Nc1nnc(-c2ccccc2)s1 | i | -9.8% | 0.2% | 7.0 | 7.31µM* | -3.6%
Cc1ccc(NC(=O)Cn2c(=O)n(Cc3nc(-c4ccccc4)no3)c(=O)c3ccccc32)c(C)c1 | i | nt | nt | nt | i | nt
CCS(=O)(=O)N1Cc2ccccc2CC1C(=O)N1CCN(c2ccccc2)CC1 (centres undefined) | i | 3.0% | 11.2% | -16.7 | 10.3µM* | -0.3%
Cc1ccc2[nH]c(C)c(CCNC(=O)c3cc4cc(Br)ccc4oc3=O)c2c1 | i | nt | nt | nt | i | nt
Cc1cc(Cl)c(S(=O)(=O)Nc2cc(S(=O)(=O)N3CCOCC3)ccc2F)cc1OCC(N)=O | i | 34.4% | 0.651µM* | -1.7 | i | -4.2%
CN(C)c1ccc(/C=C2\CCc3cc(N)ccc32)cc1 | i | nt | nt | nt | i | nt
CCC(CC)NCc1ccc2c(c1)c1ccccc1n2CC | i | 2.3% | 20.6µM* | 16.5 | ? | -4.5%
Cc1cccc(C2=NN(c3ccc(Br)cc3)[C@@H](C(=O)N3CCOC3=O)[C@@H]2c2ccc(Cl)cc2)c1 | i | 8.2µM* | ? | -23.5 | i | i
CO/N=C\CC(=O)Nc1ccc(Oc2ccccc2)cc1 | 8.2µM* | 5.17µM* | ? | 2.9 | ? | 2.6%
COC(=O)Nc1ccc2ccc3c(NC(=O)OC)ccc4ccc1c2c43 | nt | ? | 20.6µM* | 16.8 | nt | i
CC(=O)Nc1ccc2c(c1)ncn2C | i | 0.3% | 0.5% | -3.8 | i | 0.2%
Cc1ccc(/C=C2\SC(=S)N(CCC(=O)N3CCCCC3)C2=O)cc1 | ? | -3.7% | 1.4% | 8.8 | i | 2.8%
CCOc1ccc(-c2nc(N)ncc2-c2ccc(Cl)cc2)c(O)c1 | i | -29.8% | ? | -8.9 | i | -0.9%
Cc1ccc2nc(NC(=O)C3CCN(c4ncnc5sc(C)c(C)c45)CC3)sc2c1 | nt | 23.4% | 23.1µM* | 22.6 | nt | -3.8%
COc1ccc(OCCCC(=O)Nc2cccc([N+](=O)[O-])c2)cc1 | i | ? | 27.7% | -3.3 | ? | -0.8%
CCCCNC(=O)CCn1c(=O)c2ccccc2n(Cc2ccccc2C#N)c1=O | i | nt | nt | nt | i | nt
O=C(CCc1ccccc1)Nc1cccc([S+](=O)([O-])Nc2ccccc2F)c1 | i | nt | nt | nt | i | nt
COc1cc(/C=C2\SC(=N)N(c3ccc(F)cc3)C2=O)ccc1O | i | ? | 18.4µM* | -28.6 | ? | -10.8%
CN(c1ccc([N+](=O)[O-])cc1C(=O)Nc1ccccc1)C1CCCCC1 | i | 8.9% | -0.8% | 5.0 | 13µM* | ?
O=C(O)c1ccc(N/N=C/c2ccc3c(c2)OCO3)cc1 | 20.6µM* | 9.9% | 3.2% | -2.5 | ? | 0.1%
SMILES | KB-3-1 cytotox | SW480 rereplic | MCF10A rerep | Giardia killer | KB-V1 MDR tox | S-ASM inh
COc1ccc(Nc2nc3cc(Cl)c(Cl)cc3n3cnnc23)cc1Cl | i | nt | nt | nt | i | nt
COc1cccc(-c2cnc3c(NC=O)cc(-c4ccoc4)cn23)c1 | i | nt | nt | nt | ? | nt
CCOc1ccc(Nc2nc(C)c(NC(=O)c3cccc(F)c3)c(Nc3ccc(OCC)cc3)n2)cc1 | i | nt | nt | nt | i | nt
COc1cccc(-c2cnc3c(NC=O)cc(-c4ccccc4Oc4ccccc4)cn23)c1 | ? | nt | nt | nt | 20.6µM* | nt
COc1cc2c(cc1NC(=O)C(C)Oc1ccc(Cl)cc1Cl)oc1ccccc12 (centres undefined) | i | nt | nt | nt | i | nt
COc1ccc(C(=O)N(Cc2ccccc2)Cc2cc3cc4c(cc3[nH]c2=O)OCCO4)cc1 | 8.91µM* | ? | ? | 4.0 | 11.2µM* | 23.1%

Screens deposited in PubChem BioAssay by National Center for Advancing Translational Sciences (NCATS).
